HepG2 viability – qHTS for Inhibitors of TGF-b: Cytotox Counterscreen; HepG2 CAGA-GFP viability, ATP luminescence, 18 h; Potency, µM (doses to about 46.1 µM), for the others: top-dose activity change, negative = cytotoxicity, actives largely listed as cytotoxic; actives 0.76% (n = 410,000); AID 588856, 2011
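CellTiter-Glo luminescence gave cytotoxicity after 18 hours at 37 degrees C. The cells were HepG2 CAGA-GFP in 1% FBS DMEM, stimulated with 500 pg/mL TGF-beta after compound addition. %Activity was normalised to no-cell wells (complete cell-killing) and DMSO (no toxicity), and curves were fitted and classified.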
DT40 TDP1 no CPT – qHTS for Inhibitors of human tyrosyl-DNA phosphodiesterase 1 (TDP1): qHTS in cells in absence of CPT; DT40 Tdp1-/- hTDP1 cells, no CPT, ATP luminescence, 48 h; Potency, µM (series often up to 46.2 µM), for the others: at the highest dose activity change, negative = growth inhibition, actives largely listed as inhibitors; actives 15% (n = 420,000); AID 686978, 2013; further: on the % scale 0 is the no-effect control and ±100 the full control effect; nearly all actives have a fitted effect of over 55% in size
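Seeded 400 DT40-hTDP1 cells/well (vehicle DMSO, no 20 nM CPT); pinned compounds; ≥48 hr at 37 °C; CellTiter-Glo luminescence as viability measure.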
DT40 TDP1 CPT – qHTS for Inhibitors of human tyrosyl-DNA phosphodiesterase 1 (TDP1): qHTS in cells in presence of CPT. chicken DT40 Tdp1-/-;hTDP1 cells + 20 nM CPT, ATP luminescence, 48 h. actives 12% (n = 420,000). Potency, µM (series often up to 46.2 µM), inactives show top-dose activity change, negative = growth inhibition, hits mostly inhibitors; further: on the % scale 0 is the no-effect control and ±100 the full control effect; nearly all actives have a fitted effect of over 55% in size
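Chicken DT40 Tdp1-/- cells complemented with human TDP1, 400 cells/well, exposed to compounds plus 20 nM camptothecin for at least 48 h at 37 C; viability read as ATP content by CellTiter-Glo luminescence.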
HT1080 IDH1KD tx – qHTS for induction of synthetic lethality in tumor cells producing 2HG: qHTS for the HT-1080-IDH1KD cell line. Potency, µM (top dose mostly 46.1 µM), for the others: at the highest dose activity, negative = toxicity, most hits filed as cytotoxic. HT-1080 IDH1 knockdown viability, ATP luminescence, 48 h. actives 2% (n = 360,000);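 further: 0% = DMSO wells and -100% = cell-free medium wells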
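After a 2 h attachment period, IDH1KD HT-1080 cells took pin-transferred compound for 48 h at 37 °C; ATP-based luminescence after 10 min room-temperature reagent incubation reported viability.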
HT1080NT lethal – qHTS for induction of synthetic lethality in tumor cells producing 2HG: qHTS for the HT-1080-NT fibrosarcoma cell line | HT-1080-NT fibrosarcoma viability, CellTiter-Glo ATP luminescence, 48 h | Potency, µM (top dose mostly 46.1 µM), for the others: at the top dose activity, negative = less viability, most hits filed as cytotoxic | actives 1.6% (n = 360,000) | AID 686970, 2013;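 further: NT is the 2HG producing partner of a matched IDH1 knockdown line; 0% = DMSO-treated cells and -100% = media-only wells without cells; nearly all actives have a fitted effect of over 55% in size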
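A 48-hour cytotoxicity screen used HT-1080-NT cells plated 2 hours before compound delivery. ATP-based CellTiter-Glo luminescence measured viability, normalized to DMSO and no-cell controls.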
TGFb inhibitor – qHTS for Inhibitors of TGF-b; AID 588855, 2011; HepG2 CAGA-GFP TGF-b/SMAD3 reporter, GFP fluorescence, 18 h; TGF-beta stimulated, 500 pg/mL final; Potency, µM (top dose mostly 46.1 µM), for the others: top-dose activity, negative = inhibition, usual class: inhibitors; actives 1.2% (n = 410,000); further: on the % scale 0 is the no-effect control and ±100 the full control effect; nearly all actives have a fitted effect of over 65% in size
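Per well, imaged GFP fluorescence of HEPG2 CAGA-GFP cells gives the signal; cells get compound, then TGF-beta (500 pg/mL final), 18 h at 37 degrees C; %Activity versus -TGF-beta and +DMSO controls.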
Starred values were filed as active, the others as inactive; ? = inconclusive; . = no result given. The list is not random: actives were taken first. Their share in the collection is about 17%. The call rests on the fitted dose curve; in most records, active means well fitted curve in the direction sought with a large enough effect; inconclusive means small, poorly fitted or top-dose-only effect, or another doubt; inactive means no such curve, though single readings can be large; an effect the other way counts as inactive or inconclusive. Potency means the concentration at half of the fitted maximal effect.

SMILES | HepG2 viability | DT40 TDP1 no CPT | DT40 TDP1 CPT | HT1080 IDH1KD tx | HT1080NT lethal | TGFb inhibitor
CCS(=O)(=O)N1CCN(C(=O)c2ccc3nc(C)c(N(C)C(=O)CCc4ccccc4)n3c2)CC1 | 11% | -8% | -1% | 9% | 13% | 13%
CC1CN(c2nc3c(c(=O)n(Cc4ccc(Cl)cc4)c(=O)n3C)n2C)CC(C)O1 (stereo not drawn) | -7% | 26µM* | ? | -17% | -5% | 8%
COc1ccc(C(NC(=O)C2CCN(CCOc3ccc(Cl)cc3Cl)CC2)c2ccccc2C)cn1 (stereo not drawn) | -102% | ? | ? | 23% | -7% | ?
Cc1ccc(S(=O)(=O)N2CCOCC2)cc1NC(=O)CNCc1ccc(Cl)cc1Cl | -2% | 16µM* | ? | -14% | -8% | ?
CN(Cc1cccc(Cl)c1Cl)c1ccc(S(=O)(=O)N2CCCCC2)cc1[N+](=O)[O-] | -42% | 21µM* | ? | 4% | 8% | ?
Cc1ccc(CNC(=O)c2ccc(N3CCC4(CC3)CC(c3cccc(Br)c3)=NO4)c([N+](=O)[O-])c2)cc1 | -6% | ? | 10µM* | 1% | 0% | -1%
CCOc1ccc(C(=O)Cn2c(=O)n3nc(CCn4nc(C)cc4C)nc3c3cc(OC)c(OC)cc32)cc1 | -12% | -2% | 14% | . | . | 0%
CC1Sc2ccc(C(=O)N(CCc3ccccc3)Cc3ccccc3)cc2NC1=O (stereo not drawn) | -53% | ? | 21µM* | ? | -29% | ?
COC(=O)c1ccc(NC(=O)CCCN2C(=O)NC(C)(C)C2=O)cc1 | 0% | -37% | -13% | -28% | ? | -10%
CCCn1nc(C(=O)Nc2ccc(N3CCOCC3)cc2)c2ccccc2c1=O | -3% | -13% | -18% | -4% | 5% | 11%
COc1cccc(CC2(CO)CCCN(Cc3ccc(CN4CCCCC4)s3)C2)c1 (stereo not drawn) | -35% | ? | 21µM* | -9% | -21% | 0%
O=C(/C=C/c1ccc([N+](=O)[O-])cc1)Nc1cccc(C(=O)Nc2ccccc2C(=O)O)c1 | 4% | ? | ? | 3% | 12% | -2%
CN1/C(=C\C(=O)COC(=O)c2ccco2)C(C)(C)c2ccccc21 | -24% | ? | ? | 6% | -1% | -24%
COc1cc(C(=O)Oc2cccc(C=O)c2)cc(OC)c1OC | -4% | ? | 26µM* | ? | ? | 6%
CC(C)(C)NC(=O)NC(=O)COC(=O)CNS(=O)(=O)/C=C/c1ccccc1 | 2% | -20% | 6% | 0% | -15% | -8%
Cc1ccc(NC(=O)NCCOCCn2c(=O)oc3ccccc32)c(C)c1 | -12% | 5.8µM* | 4.6µM* | . | . | -21%
CCOc1ccc(CCNC(=O)c2ccc(C)c(NC3=NC4CS(=O)(=O)CC4S3)c2)cc1 (stereo not drawn) | 2% | 23% | -10% | -3% | 2% | 11%
COc1ccccc1CNc1ncnc2cc(Cl)ccc12 | -20% | ? | ? | -18% | -12% | ?
COc1cc(/C=N/Nc2ccc(S(N)(=O)=O)cc2[N+](=O)[O-])cc(OC)c1O | 5% | -23% | -20% | 6% | 1% | 1%
CC(C)(C)Nc1nc(Nc2ccc([N+](=O)[O-])cc2)nc(NC(C)(C)C)n1 | 4% | 21µM* | 21µM* | 18% | -1% | -14%
O=C(Nc1cccc(Cl)c1)ON=C1c2ccccc2-c2ccccc21 | -27% | ? | -11% | ? | -24% | -29%
CCCc1[nH]nc2c1C1(CCN(C(=O)OCc3ccccc3)CC1)C(C#N)=C(N)O2 | 5% | ? | 21µM* | ? | 5% | -15%
